{
  "source": "the supplement of paper PMC8728848",
  "test_in_all_cases": "glycan array binding signal (z-score within array); higher = stronger binding",
  "details_in_all_cases": "glycan notation: IUPAC condensed, linker removed",
  "key": {"[1]": {"target": "Fuc(a1-2)Gal(b1-3)GalNAc(a1-3)[Fuc(a1-2)]Gal(b1-4)GlcNAc", "how_it_was_run": "(§1)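 The Consortium for Functional Glycomics database supplied 3228 glycan arrays, of which those lacking an available protein sequence were dropped. The binding signal, a within-array Z-score, was averaged across arrays of the same protein sequence and across linkers. Negative scores can be read as non-binding.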"}, "[2]": {"target": "Fuc(a1-2)Gal(b1-3)GlcNAc(b1-3)[Gal(b1-4)GlcNAc(b1-6)]Gal(b1-4)Glc", "how_it_was_run": "as §1"}, "[3]": {"target": "Fuc(a1-2)Gal(b1-4)[Fuc(a1-3)]GlcNAc(b1-3)GalNAc", "how_it_was_run": "as §1"}, "[4]": {"target": "Fuc(a1-2)[Gal(a1-3)]Gal(b1-4)GlcNAc(b1-3)GalNAc", "how_it_was_run": "as §1"}, "[5]": {"target": "Fuc(a1-2)[GalNAc(a1-3)]Gal(b1-4)GlcNAc(b1-3)GalNAc", "how_it_was_run": "as §1"}, "[6]": {"target": "Fuc(a1-2)[GalNAc(a1-3)]Gal(b1-4)[Fuc(a1-3)]GlcNAc", "how_it_was_run": "as §1"}, "[7]": {"target": "Fuc(a1-3)[Gal(b1-4)]GlcNAc(b1-2)Man(a1-3)[Fuc(a1-3)[Gal(b1-4)]GlcNAc(b1-2)Man(a1-6)]Man(b1-4)GlcNAc(b1-4)[Fuc(a1-6)]GlcNAc", "how_it_was_run": "as §1"}, "[8]": {"target": "Fuc(a1-3)[Gal(b1-4)]GlcNAc(b1-3)Gal(b1-3)[Fuc(a1-4)]GlcNAc", "how_it_was_run": "as §1"}, "[9]": {"target": "Fuc(a1-3)[Gal3S(b1-4)]GlcNAc", "how_it_was_run": "as §1"}, "Fuc(a1-4)GlcNAc": {"target": "Fuc(a1-4)GlcNAc", "how_it_was_run": "as §1"}, "[10]": {"target": "Gal(a1-3)Gal(b1-4)GlcNAc(b1-6)GalNAc", "how_it_was_run": "as §1"}, "[11]": {"target": "Gal(a1-4)Gal(b1-4)GlcNAc(b1-3)Gal(b1-4)Glc", "how_it_was_run": "as §1"}, "[12]": {"target": "Gal(b1-3)GlcNAc(b1-2)Man(a1-3)[Gal(b1-3)GlcNAc(b1-2)Man(a1-6)]Man(b1-4)GlcNAc(b1-4)[Fuc(a1-6)]GlcNAc", "how_it_was_run": "as §1"}, "[13]": {"target": "Gal(b1-3)GlcNAc(b1-2)Man(a1-3)[GlcNAc(b1-4)][Gal(b1-3)GlcNAc(b1-2)Man(a1-6)]Man(b1-4)GlcNAc(b1-4)GlcNAc", "how_it_was_run": "as §1"}, "[14]": {"target": "Gal(b1-3)[Fuc(a1-4)]GlcNAc(b1-6)GalNAc", "how_it_was_run": "as §1"}, "[15]": {"target": "Gal(b1-4)GalNAc(b1-3)[Fuc(a1-2)]Gal(b1-4)GlcNAc", "how_it_was_run": "as §1"}, "Gal(b1-4)GlcNAc": {"target": "Gal(b1-4)GlcNAc", "how_it_was_run": "as §1"}, "[16]": {"target": "Gal(b1-4)GlcNAc(b1-2)[Gal(b1-4)GlcNAc(b1-4)]Man(a1-3)[GlcNAc(b1-4)][Gal(b1-4)GlcNAc(b1-2)[Gal(b1-4)GlcNAc(b1-6)]Man(a1-6)]Man(b1-4)GlcNAc(b1-4)GlcNAc", "how_it_was_run": "as §1"}, "[17]": {"target": "Gal(b1-4)GlcNAc(b1-3)Gal(b1-4)GlcNAc(b1-2)Man(a1-3)[Gal(b1-4)GlcNAc(b1-3)Gal(b1-4)GlcNAc(b1-2)Man(a1-6)]Man(b1-4)GlcNAc(b1-4)[Fuc(a1-6)]GlcNAc", "how_it_was_run": "as §1"}, "[18]": {"target": "Gal(b1-4)GlcNAc(b1-3)Gal(b1-4)GlcNAc(b1-3)Gal(b1-4)GlcNAc(b1-2)Man(a1-3)[Gal(b1-4)GlcNAc(b1-3)Gal(b1-4)GlcNAc(b1-3)Gal(b1-4)GlcNAc(b1-2)Man(a1-6)]Man(b1-4)GlcNAc(b1-4)GlcNAc", "how_it_was_run": "as §1"}, "[19]": {"target": "Gal(b1-4)GlcNAc(b1-3)Gal(b1-4)GlcNAc(b1-6)[Gal(b1-3)]GalNAc", "how_it_was_run": "as §1"}, "Gal6S(b1-4)Glc": {"target": "Gal6S(b1-4)Glc", "how_it_was_run": "as §1"}, "GalNAc(a1-3)GalNAc": {"target": "GalNAc(a1-3)GalNAc", "how_it_was_run": "as §1"}, "GalNAc(b1-3)Gal": {"target": "GalNAc(b1-3)Gal", "how_it_was_run": "as §1"}, "[20]": {"target": "GalNAc(b1-3)Gal(a1-4)Gal(b1-4)GlcNAc(b1-3)Gal(b1-4)Glc", "how_it_was_run": "as §1"}, "GalNAc6S(b1-4)GlcNAc": {"target": "GalNAc6S(b1-4)GlcNAc", "how_it_was_run": "as §1"}, "GlcA(b1-3)Gal": {"target": "GlcA(b1-3)Gal", "how_it_was_run": "as §1"}, "[21]": {"target": "GlcNAc(b1-2)Man(a1-3)[GlcNAc(b1-2)Man(a1-6)]Man(b1-4)GlcNAc(b1-4)[Fuc(a1-6)]GlcNAc", "how_it_was_run": "as §1"}, "[22]": {"target": "GlcNAc(b1-2)Man(a1-3)[GlcNAc(b1-4)][GlcNAc(b1-2)Man(a1-6)]Man(b1-4)GlcNAc(b1-4)[Fuc(a1-6)]GlcNAc", "how_it_was_run": "as §1"}, "[23]": {"target": "GlcNAc(b1-3)Gal(b1-4)GlcNAc", "how_it_was_run": "as §1"}},
  "note": "The sample as a whole holds a higher share of the strongest signals than the screen did.",
  "data": [
    {"binder": "Protein L(A-C2) (Finegoldia magna), Q51912 (protein) ADEPIDLEKLEEKRDKENVGNLPKFDNEVKDGSENPMAKYPDFDDEASTRFETENNEFEEKKVVSDNFFDQSEHPFVENKEETPETPETDSEEEVTIKANLIFANGSTQTAEFKGTFEKATSEAYAYADTLKKDNGEYTVDVADKGYTLNIKFAGKEKTPEEPKEEVTIKANLIYADGKTQTAEFKGTFEEATAEAYRYADALKKDNGEYTVDVADKGYTLNIKFAGKEKTPEEPKEEVTIKANLIYADGKTQTAEFKGTFEEATAEAYRYADLLAKENGKYTVDVADKGYTLNIKFAGKEKTPEEPKEEVTIKANLIYADGKTQTAEFKGTFAEATAEAYRYADLLAKENGKYTADLEDGGYTINIRFAGKKVDEKPEEKEQVTIKENIYFEDGTVQTATFKGTFAEATAEAYRYADLLSKEHGKYTADLEDGGYTINIRFAGKEEPEETPEKPEVQDGYASYEEAEAAAKEALKNDDVNKSYTIRQGADGRYYYVLSPVEAEEEKPEAQNGYATYEEAEAAAKKALENDPINKSYSIRQGADGRYYYVLSPVEAE", "values": [
      {"measurement": "glycan array binding signal (z-score)", "setting": "[1]", "result": -0.969},
      {"measurement": "glycan array binding signal (z-score)", "setting": "[2]", "result": -0.355},
      {"measurement": "glycan array binding signal (z-score)", "setting": "[3]", "result": 2.89},
      {"measurement": "glycan array binding signal (z-score)", "setting": "[4]", "result": 6.17},
      {"measurement": "glycan array binding signal (z-score)", "setting": "[5]", "result": -0.485},
      {"measurement": "glycan array binding signal (z-score)", "setting": "[6]", "result": 3.52},
      {"measurement": "glycan array binding signal (z-score)", "setting": "[7]", "result": 1.71},
      {"measurement": "glycan array binding signal (z-score)", "setting": "[8]", "result": 0.052},
      {"measurement": "glycan array binding signal (z-score)", "setting": "[9]", "result": -0.101},
      {"measurement": "glycan array binding signal (z-score)", "setting": "Fuc(a1-4)GlcNAc", "result": -0.933},
      {"measurement": "glycan array binding signal (z-score)", "setting": "[10]", "result": -0.284},
      {"measurement": "glycan array binding signal (z-score)", "setting": "[11]", "result": -0.164},
      {"measurement": "glycan array binding signal (z-score)", "setting": "[12]", "result": 0.716},
      {"measurement": "glycan array binding signal (z-score)", "setting": "[13]", "result": 0.568},
      {"measurement": "glycan array binding signal (z-score)", "setting": "[14]", "result": 3.16},
      {"measurement": "glycan array binding signal (z-score)", "setting": "[15]", "result": -0.365},
      {"measurement": "glycan array binding signal (z-score)", "setting": "Gal(b1-4)GlcNAc", "result": -0.975},
      {"measurement": "glycan array binding signal (z-score)", "setting": "[16]", "result": -0.468},
      {"measurement": "glycan array binding signal (z-score)", "setting": "[17]", "result": 0.357},
      {"measurement": "glycan array binding signal (z-score)", "setting": "[18]", "result": 3.21},
      {"measurement": "glycan array binding signal (z-score)", "setting": "[19]", "result": 3.67},
      {"measurement": "glycan array binding signal (z-score)", "setting": "Gal6S(b1-4)Glc", "result": -0.354},
      {"measurement": "glycan array binding signal (z-score)", "setting": "GalNAc(a1-3)GalNAc", "result": -0.445},
      {"measurement": "glycan array binding signal (z-score)", "setting": "GalNAc(b1-3)Gal", "result": -0.354},
      {"measurement": "glycan array binding signal (z-score)", "setting": "[20]", "result": 0.127},
      {"measurement": "glycan array binding signal (z-score)", "setting": "GalNAc6S(b1-4)GlcNAc", "result": -0.775},
      {"measurement": "glycan array binding signal (z-score)", "setting": "GlcA(b1-3)Gal", "result": -0.562},
      {"measurement": "glycan array binding signal (z-score)", "setting": "[21]", "result": 2.85},
      {"measurement": "glycan array binding signal (z-score)", "setting": "[22]", "result": -0.153},
      {"measurement": "glycan array binding signal (z-score)", "setting": "[23]", "result": -0.623}
    ]}
  ]
}
